# The panel holds about 83,000 compounds, 20% with a hit somewhere; the sample as a whole holds those more often.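 Negative percent growth values reflect cell death: -40 means 40% of the cells present at the start died, and -100 means all died.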 Unmarked numbers belong to inactive results. Calls of active or inactive are those of the source. The calls were made as follows: active = growth percent below 10; inactive = the rest.
# Assays:
# Test in all cases: NCI-60 one-dose screen, 48 h (100 = growth as untreated, 0 = no growth, -100 = all killed)
# Settings in all cases: 10 µM unless noted
# [1] = system: T-47D breast
# [2] = system: BT-549 breast
# [3] = system: MDA-MB-435 melanoma
# [4] = system: SW-620 colon
# [5] = system: MCF7 breast
# [6] = system: HCT-116 colon
# [7] = system: HCC-2998 colon
# [8] = system: KM12 colon
Structure (SMILES),growth [1],growth [2],growth [3],growth [4],growth [5],growth [6],growth [7],growth [8]
Cc1ccc(C2CC(c3cccc(Nc4ccncc4)c3)=NN2c2ccc(Cl)cc2)cc1 (centres undefined),-47.9% (active),96.5%,-84.7% (active),-46.9% (active),-73.4% (active),-80.1% (active),-93.4% (active),-89.3% (active)
CCOc1ccc(/C=N/Nc2cc(C)nc3ccc(Cl)cc23)cc1,60.3%,80.6%,40.9%,-72.8% (active),1.28% (active),-75.3% (active),27.5%,33.3%
COc1ccc2c(c1)OC1=C(C(=O)OC1)C2c1cc(OC)c(OC)c(OC)c1 (centres undefined),66.3%,34.5%,-38.5% (active),23.2%,27.1%,19.3%,6.19% (active),13.1%
COc1ccc(-n2cc(-c3cc(OC)c(OC)c(OC)c3)n(C(C)=O)c2=O)cc1,77.2%,100%,84.3%,98.1%,71.5%,94%,108%,85%
COc1ccc(Cc2nc3cc(OC)c(OC)cc3c(=O)[nH]2)cc1,96%,159%,87.3%,14.3%,91.6%,72.6%,53.7%,18.9%
CCCCCCOc1ccc(C(=N)N(CCCC)CCCC)c2ccccc12,-65.5% (active),-94.6% (active),-89.5% (active),-61.3% (active),-74.8% (active),-99.2% (active),-98% (active),-90.3% (active)
Cc1cc(C(=O)Nc2ncnc3nc[nH]c23)no1,103%,106%,102%,96.1%,93.3%,105%,104%,99.5%
COc1cc(-c2cc(=O)oc3cc(O)ccc23)cc(OC)c1OC,83.5%,97.4%,100%,96%,94%,86.5%,100%,85.7%
CC(=O)c1cccc(NS(=O)(=O)c2cccc(C(=O)Nc3ccc(Br)cc3)c2)c1,26.7% [25 µM],46.9% [25 µM],37.6% [25 µM],67.4% [25 µM],49% [25 µM],39.9% [25 µM],79.7% [25 µM],56% [25 µM]
Nc1nc(SN=Nc2ccc(S(N)(=O)=O)cc2)c2[nH]cnc2n1,23.8%,36%,7.71% (active),19.2%,7.59% (active),12.3%,5.53% (active),5.31% (active)
COc1c(Cl)cc(Cl)c2ccc(C=C3C(=O)NC(=S)NC3=O)nc12,101%,90.2%,106%,104%,90.7%,-76.2% (active),99.2%,112%
Brc1ccc(C2CC(c3cccc(Nc4ccncc4)c3)=NN2c2ccccc2)cc1 (centres undefined),87.8%,84%,70.5%,-33.1% (active),24.5%,77.4%,19.2%,46.9%
COc1ccc2nc(N=Nc3c(O)ccc4ccccc34)sc2c1,27.3%,53.3%,45.1%,35.8%,13.9%,26.6%,45.9%,32.3%
CCC(C)C(N)C(=O)NNc1n[nH]c(=S)n1N (centres undefined),104%,104%,103%,96.9%,96.9%,108%,106%,104%
Clc1cc(Cl)cc(N2N=C(c3cccc(Nc4ccncc4)c3)CC2c2ccccc2)c1 (centres undefined),77.7%,78.2%,-38.9% (active),-68.6% (active),-11% (active),38.7%,-58.8% (active),-8.16% (active)
COc1cc(-c2nc3sccn3c2-c2ccnc(NCCNS(=O)(=O)c3ccc(F)cc3)n2)ccc1F,-3.67% (active),10.5%,2.5% (active),26.9%,5.83% (active),6.58% (active),43.5%,9.07% (active)
COc1ccc(C2CC(c3cccc(Nc4ccncc4)c3)=NN2c2ccccc2)cc1 (centres undefined),68.9%,-16.1% (active),-57% (active),-72.2% (active),8.74% (active),1.38% (active),-52.5% (active),-18.1% (active)
COc1cc(C2CC(c3cccc(Nc4ccncc4)c3)=NN2c2ccccc2)cc(OC)c1OC (centres undefined),82.3%,59.4%,-72.9% (active),-25.9% (active),13.7%,32%,20.2%,7.46% (active)
CCOC(=O)Oc1c(OC)cc(C(=O)O[C@@H]2C[C@@H]3CN4CCc5c([nH]c6cc(OC)ccc56)[C@H]4C[C@@H]3[C@H](C(=O)OC)[C@H]2OC)cc1OC,38.6%,77.5%,70.9%,48.4%,83.8%,1.57% (active),68.7%,39.8%
O=C(c1ccccc1)N1N=C(c2ccc(-n3ccc(C(F)(F)F)n3)cc2)CC1c1ccc[nH]1 (centres undefined),73.5%,116%,96%,98.9%,91.5%,93.7%,115%,79.7%
O=C(CNCCO)Nc1ccc2ncnc(Nc3ccc(OCc4cccc(F)c4)c(Cl)c3)c2c1,45.2%,80.5%,96.8%,106%,82.5%,64.3%,97%,87%
CCOC(=O)N1CCN(CCCCl)CC1,103%,99.5%,103%,107%,97.7%,93.8%,101%,105%
Cc1nccc2c3ccc(OCc4cn(-c5ccc(Cl)cc5)nn4)cc3n(CCCc3ccccc3)c12,74.7%,31.8%,27.8%,12.9%,20.2%,31.7%,70.9%,35.2%
O=S(=O)(NCCNc1nccc(-c2c(-c3cccc(F)c3)nc3occn23)n1)c1cccc2ccccc12,29.9%,78.3%,32.8%,72.1%,27.8%,36.1%,79.7%,49.6%
CC(C)[N+](C)(CCOC(COc1ccccc1)COc1ccccc1)C(C)C,85.7%,80.6%,91.9%,102%,91.4%,92.2%,96.7%,83.5%
O=C(NNc1nc(Cl)nc(N2CCN(C(c3ccccc3)c3ccccc3)CC2)n1)c1ccccc1,54.8%,7.6% (active),58.7%,-40.7% (active),82.5%,-23.9% (active),-24.5% (active),76.9%
CC(=O)OC1CCC2(C)C(CCC3C4CC=C(C(C)=O)C4(C)OC(=O)CC32)C1 (centres undefined),17.4%,28.8%,20.4%,-48.7% (active),11.2%,-98.9% (active),73.8%,81.6%
COc1ccc(-c2c(-c3ccccc3)noc2N)cc1OC,99.6%,105%,91%,118%,91.2%,100%,110%,94.7%

# From PubChem BioAssay (NCI)
